Screens from PubChem BioAssay.
Only some compounds are listed: those with a hit (about 2.8% of all), similar ones and a draw of the others.
Shn3 3UTR inh: reduction of Shn3 3'UTR firefly luciferase signal, primary screen, Schnurri-3 inhibitor project, cell-based, Clone20 osteoblasts, set 2; 360,000 tested, 0.52% active; inhibition, % at 12.5 µM; Clone20 osteoblast Shn3 3'UTR firefly luciferase, 24 h;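 active means mean inhibition of at least 75% with every replicate also reaching 75%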;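 further: 0% = median of neutral control wells and 100% = pilot-screen positive control compound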
HIF-2a block: HIF-2a reporter inhibitors, primary screen, luminescence, 786-0 RCC cells; 786-0 RCC cells HIF-2a reporter, luciferase luminescence, overnight; inhibition, % at 18.8 µM; 360,000 tested, 0.72% active;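 active means inhibition of the luminescence signal of 40% or more relative to plate controls, in a single-dose primary screen at 18.75 µM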
EBV LMP1 NFkB: EBV LMP1-driven NF-kappaB luciferase reporter inhibitors, primary screen, cell-based, luminescence, single point; LMP1-induced NF-kappaB luciferase reporter cells; inhibition, % at 12.5 µM; 350,000 tested, 0.69% active; AID 504558, 2011; in the data active means inhibition above about 41%;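 further: 0% = neutral control wells and 100% = reference inhibitor control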
PAX8 inh HTS: inhibitors of PAX8-driven TPO luciferase reporter, primary screen, RMG-I cells, single concentration; SteadyGlo, 24 h; 360,000 tested, 1.2% active; inhibition, % at 12.6 µM;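 active means mean replicate inhibition at least 60% with every replicate also reaching 60%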;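 further: luciferase light reporting Pax8 driven TPO promoter activity; plate controls were median of neutral control wells for no effect and mitoxantrone controls for full effect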
MITF TRPM1 inh: inhibitors of MITF-dependent TRPM1 promoter reporter, primary screen, cell-based, SK-MEL-5, single point, luciferase; SK-MEL-5 TRPM1 promoter luciferase, 24 h; inhibition, % at 12.5 µM; 330,000 tested, 0.83% active;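 active means mean inhibition across replicates of 60% or more, whatever share of single replicates reaches that level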
Peg3 promoter: Peg3 promoter-driven luciferase inhibitors, primary screen, cell-based, HeLa, luciferase luminescence | HeLa PEG-Prom luciferase reporter, overnight | AID 588405, 2011 | 360,000 tested, 1.7% active | inhibition, % at 20 µM;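 active means inhibition of at least 50% at 20 µM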
The depositor's hits bear a star; ? = inconclusive; · = no result given.

SMILES | Shn3 3UTR inh | HIF-2a block | EBV LMP1 NFkB | PAX8 inh HTS | MITF TRPM1 inh | Peg3 promoter
C[C@@H]1CN([C@H](C)CO)C(=O)c2cc(NC(=O)Cc3ccccc3)ccc2O[C@H]1CN(C)C(=O)Nc1ccccc1 | · | · | · | -23 | · | ·
CCCCCCN(C(=O)CCl)c1ccccc1 | -8 | 18 | 7 | 104* | 34 | 27
Cc1ccc(NC(=O)c2oc3ccc(S(=O)(=O)N4CCOCC4)cc3c2C)c(C)c1 | 24 | 15 | 3 | -19 | 0 | -4
COc1ccc(/C=N\NC(=O)c2ccc(-c3ccccc3)cc2)c(OC)c1OC | -13 | 7 | 4 | -11 | 0 | 7
Oc1ccc(/C=N/Nc2ccnc3cc(Cl)ccc23)cc1O | 56 | -94 | -3 | 12 | 8 | 74*
O=C(NNc1ccccn1)C(c1ccccc1)c1ccccc1 | -5 | 9 | -3 | 23 | 3 | 1
N#Cc1ccc(-c2ccc([C@@H]3[C@@H]4CN(S(=O)(=O)c5ccc(-c6ccccc6)cc5)C[C@H]3N4)cc2)cc1 | · | · | · | 75* | · | ·
CC1(C)CC(=O)C2=C(C1)N1C(=C(C#N)C2c2ccc(Cl)cc2)N=C(N)c2ccccc21 (centres undefined) | 21 | 30 | -63 | 67* | 45 | 32
O=S(=O)(c1cc(C(F)(F)F)ccc1Cl)N1CCN(Cc2ccc(OCCO)cc2)CC1 | · | · | · | -3 | · | ·
CN1C(=O)c2cc(NC(=O)Nc3cccc(Cl)c3)ccc2OC[C@H]2O[C@H](CC(=O)O)CC[C@H]21 | · | · | · | 8 | · | ·
O=C(CCl)N(C/C=C/c1ccccc1)c1ccc2c(c1)OCCO2 | -9 | -56 | -10 | 84* | 4 | -59
CCOC(=O)/C=C/C(=O)Nc1cccc([N+](=O)[O-])c1 | ? | 4 | 11 | · | 13 | 88*
CN(C)CC(O)c1ccc(C=Cc2ccc(Cl)cc2)cc1 (centres undefined) | -22 | -263 | -66 | -117 | 78* | 104*
O=C1C(Cl)=C(Nc2ccc3cn[nH]c3c2)C(=O)c2ccccc21 | 96* | 95* | 12 | 81* | 106* | 97*
CC(C)(C)[S@@](=O)N1Cc2cc(C(=O)NCc3ccccn3)nc(-c3cccc(-c4ccccc4F)c3)c2[C@H]1CCO | · | · | · | -4 | · | ·
COc1ccc(CCNc2ncnc3sccc23)cc1OC | 91* | -4 | 9 | 77* | 23 | -11
C[C@H](CO)N1C[C@H](C)[C@H](CN(C)C(=O)Nc2ccccc2F)Oc2ncc(C#CCN(C)C)cc2C1=O | · | · | · | -12 | · | ·
Nc1ccc(N(CCO)CCO)cc1 | 3 | 6 | 5 | -3 | 6 | 8
COC(=O)c1ccc(CNC(=O)c2sccc2-c2ccccc2)cc1 | 17 | 14 | 4 | 15 | 79* | 10
Cc1noc(C)c1S(=O)(=O)N(C)C[C@H]1Oc2ccc(NS(=O)(=O)c3ccccc3)cc2C(=O)N([C@@H](C)CO)C[C@H]1C | · | · | · | -3 | · | ·
O=C(NC[C@@H]1CC[C@H]2[C@H](CN2Cc2ccccc2F)O1)C1CCCCC1 | · | · | · | -10 | · | ·
C[C@H]1CN([C@@H](C)CO)C(=O)Cc2cc(NC(=O)Cc3cn(C)c4ccccc34)ccc2O[C@@H]1CN(C)S(=O)(=O)c1ccc(Cl)cc1 | · | · | · | 6 | · | ·
COc1cccc(CNC(=O)COC(=O)c2cc([N+](=O)[O-])ccc2N2CCCC2)c1 | 4 | 15 | 71* | -2 | 9 | 13
Cc1noc(C)c1NC(=O)Nc1ccc2c(c1)C(=O)N(C)[C@H]1CC[C@H](CC(=O)N[C@H]3CCN(Cc4ccccc4)C3)O[C@@H]1CO2 | · | · | · | -12 | · | ·
Cc1cc(C)c(S(=O)(=O)N2CCN(C(=O)CCOc3ccccc3C)CC2)c(C)c1 | 9 | 5 | 64* | -7 | · | 21
SMILES | Shn3 3UTR inh | HIF-2a block | EBV LMP1 NFkB | PAX8 inh HTS | MITF TRPM1 inh | Peg3 promoter
CS(=O)(=O)N1CCCCN2[C@H](CO)[C@@H](c3ccc(Br)cc3)[C@H]2C1 | · | · | · | 1 | · | ·
CCCN1[C@@H]2c3ccc(/C=C/c4ccccc4)c(=O)n3C[C@@H]2[C@@H](CO)[C@@H]1C(=O)N1CCOCC1 | · | · | · | 69* | · | ·
CCn1cc(C(=O)NCc2ccncc2)c(=O)c2cc(F)c(N3CCN(C(=O)c4ccco4)CC3)cc21 | 15 | 24 | · | 16 | · | 20
C[C@@H]1CN([C@@H](C)CO)C(=O)Cc2cc(NC(=O)CCC(F)(F)F)ccc2O[C@H]1CN(C)C(=O)NC1CCCCC1 | · | · | · | 5 | · | ·
CC(C)(C)c1cc(C(=O)N/N=C/c2ccc(F)cc2)n(-c2ccccc2)n1 | 5 | -13 | -15 | · | -12 | -12
C[C@@H]1CN([C@H](C)CO)C(=O)c2cccc(NS(=O)(=O)c3ccccc3)c2O[C@@H]1CN(C)C(=O)Nc1ccc(F)cc1 | · | · | · | -8 | · | ·
O=C(CSc1ccc(C(F)(F)F)cn1)Nc1ccccc1 | -52 | 0 | -23 | -22 | -4 | 9
Nc1nc(=S)[nH]c2c1C1(CCCCC1)Cc1ccccc1-2 | 90* | 11 | -13 | -9 | 10 | -11
O=[N+]([O-])c1ccc(Sc2ccccn2)nc1 | -3 | 1 | 1 | 1 | 15 | 12
CCC(=O)N1CC(=O)N2[C@H](CO)[C@H](c3ccc(C#CC4CCCCC4)cc3)[C@H]2C1 | · | · | · | 5 | · | ·
C[C@H](CO)N1C[C@H](C)[C@H](CN(C)S(=O)(=O)c2ccccc2)OCCCC[C@H](C)Oc2ccc(NC(=O)CCC(F)(F)F)cc2C1=O | · | · | · | 7 | · | ·
Clc1cc(Br)ccc1OCCCNCc1ccccc1 | 15 | -76 | -3 | -16 | -5 | 56*
O=C(NCCCNC(=O)c1cc(Cl)ccc1Cl)c1ccco1 | 7 | 16 | -8 | 0 | 6 | -8
N=C(N)c1ccc(OCCCCCOc2ccc(C(=N)N)cc2)cc1 | 68 | 4 | 6 | 83* | 9 | -5
O=C1C(Nc2ccccc2)=C/C(=N/S(=O)(=O)c2cccs2)c2ccccc21 | 97* | -5 | 87* | · | 95* | 105*
COc1cc(C(=O)NC(=S)N(C)Cc2ccccc2)cc(OC)c1OC | 14 | 18 | 2 | -3 | 11 | 12
CCOC(=O)c1cc(OC(=O)c2ccccc2OC)n(-c2ccccc2)n1 | -4 | 18 | 5 | · | 8 | 13
